NPC1 prom act = NPC1 promoter activation | Huh7 NPC1 promoter luciferase reporter, 24 h | actives 2.4% (n = 320,000) | AID 485313 | Potency, µM (series often up to 9.22 µM), without a hit: top-dose activation, usual class: activators; also: % of control where 0% means no effect; nearly all actives have a fitted effect of over 60% in size
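Luminescence read-out of NPC1 promoter-driven luciferase in stably transfected Huh7 cells; compounds delivered in DMSO and left 24 h at 37C, 5% CO2, qHTS titration format.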
SMN2 splice up = enhancers of SMN2 splice variant expression; HEK293 SMN2-luciferase splicing reporter, luminescence, 30-36 h; Potency, µM (series often up to 46.1 µM), without a hit: at the highest dose activity change, positive = activation, usual class: activators; actives 2.8% (n = 210,000); AID 1458; also: % of control where 0% means no effect; nearly all actives have a fitted effect of over 55% in size
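HEK293 cells carry an SMN2 […]–luciferase reporter in which exon 7 inclusion puts luciferase in frame. Cells were plated 10-12 h before compound addition, then incubated 30-36 h at 37C. ONE-Glo luminescence was read; sodium butyrate at 4.5 mM final served as control.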
FLuc counter = counter-screen for miR-21 project: firefly luciferase inhibitors or activators. purified FLuc, Km substrates, luminescence inhibition. AID 588342. P08659. actives 6.9% (n = 360,000). Potency, µM (highest dose often 57.5 µM), inactives show at the top dose activity change, negative = inhibition, actives largely listed as inhibitors;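 also: plate controls were vehicle for no effect and reference inhibitor for full effect; nearly all actives have a fitted effect of over 55% in size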
Target sequence (P08659 whole entry, looked up): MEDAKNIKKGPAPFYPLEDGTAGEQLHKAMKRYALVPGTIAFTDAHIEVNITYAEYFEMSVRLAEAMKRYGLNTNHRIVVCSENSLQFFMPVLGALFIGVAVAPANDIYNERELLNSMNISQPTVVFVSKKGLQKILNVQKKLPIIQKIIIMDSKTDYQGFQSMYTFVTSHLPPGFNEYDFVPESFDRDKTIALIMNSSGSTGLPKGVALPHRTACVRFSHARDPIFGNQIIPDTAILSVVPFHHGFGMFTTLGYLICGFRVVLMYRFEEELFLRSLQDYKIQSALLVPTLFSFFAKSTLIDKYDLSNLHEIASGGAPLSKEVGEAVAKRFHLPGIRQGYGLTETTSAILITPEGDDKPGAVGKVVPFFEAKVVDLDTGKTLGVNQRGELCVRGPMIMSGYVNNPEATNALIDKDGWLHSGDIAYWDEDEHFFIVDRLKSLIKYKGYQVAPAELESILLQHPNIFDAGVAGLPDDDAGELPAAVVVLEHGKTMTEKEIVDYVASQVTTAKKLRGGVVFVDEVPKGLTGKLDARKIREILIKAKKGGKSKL
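Biochemical qHTS of compounds, final roughly 60 µM downward over six points, against 10 nM purified firefly luciferase using Km concentrations of substrates (10 uM D-luciferin, 10 uM ATP) in Tris acetate pH 7.5 buffer; luminescence output.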
Rab9 prom act = activates the Rab9 promoter; Huh7 Rab9 promoter-luciferase reporter, luminescence, 24 h; Potency, µM (top dose mostly 9.22 µM), for inactives: at the top dose activation, negative = inhibition, most hits filed as activators; actives 2.8% (n = 320,000); AID 485297; also: % of control where 0% means no effect; nearly all actives have a fitted effect of over 60% in size
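Promoter activation is measured as luciferase luminescence in Huh7 cells stably transfected with a Rab9 promoter–luciferase construct, following 24 h compound exposure at 37 °C and 10 min reagent incubation at ambient temperature.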
ELG1 genotoxic = inducers of genotoxicity in HEK293T ELG1-luciferase cells; actives 1.3% (n = 330,000); HEK293T ELG1-luciferase reporter, luminescence, 16 h; Potency, µM (series often up to 46 µM), for the others: top-dose activity change, positive = activation, most hits filed as activators; also: % of control where 0% means no effect; nearly all actives have a fitted effect of over 60% in size
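Cells (2,000/well) expressing the ELG1-luciferase fusion are dosed by pin tool and kept 16 hr at 37 °C, 5% CO2. Signal comes from ONE-Glo luciferase reagent after 30 min at room temperature.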
Numbers without * were called inactive; ? = inconclusive; . = not tested or not shown; [ ] = another dose, or the depositor's remark. Hits are enriched below; roughly 7.4% of the tested compounds scored in any of these assays. Calls follow the shape of the dose curve; as a rule, active = well fitted curve in the direction sought with a large enough effect; inconclusive = small, poorly fitted or top-dose-only effect, or another doubt; inactive = no such curve, though single readings can be large; an effect the other way counts as inactive or inconclusive. Potency is read from the fitted curve at half-maximal effect.

SMILES	NPC1 prom act	SMN2 splice up	FLuc counter	Rab9 prom act	ELG1 genotoxic
CCOc1ccc2nc(SCC(=O)N(C)C3CCS(=O)(=O)C3)[nH]c2c1 (configuration not stated)	-3%	.	-13%	14%	2%
CC1CCN(C(=O)c2ncn(Cc3ccccc3)c2C(=O)N2CCC(C)CC2)CC1	.	.	.	.	0%
O=C(O)c1ccc2nc(-c3cc4cccc(O)c4oc3=O)[nH]c2c1	10%	.	0.85µM*	24%	.
CC(C)(C)NS(=O)(=O)c1ccc(N2C(=O)c3ccccc3C2=O)cc1	-5%	-2%	5%	2%	-1%
N#C/C(=C/c1ccc(-c2cc(C(=O)O)cc(C(=O)O)c2)o1)c1nc2ccccc2s1	-2%	13%	2.1µM*	-3%	-3%
O=C(c1ccccc1)n1ccc(-c2cnc(-c3ccccc3)s2)n1	1.4µM*	3.5µM*	4.3µM*	1.6µM*	1.6µM*
COC(=O)c1ccc(C(/C=C/[C@@H](C)C(=O)NCCc2c[nH]c3ccccc23)NC(=O)OCc2ccccc2)cc1 (some centres not stated)	.	1%	.	.	.
CCOC(=O)C1=NNC(C(=O)c2ccccc2)C1c1ccc(Cl)cc1 (configuration not stated)	-4%	.	27µM*	-3%	0%
CCN(C(=O)Cn1c(=O)n(Cc2ccc3c(c2)OCO3)c(=O)c2ccc(C(=O)NC3CCCCC3)cc21)c1cccc(C)c1	.	-2%	-2%	.	.
O=C(NC1CCCC1)c1ccc2nc(-c3ccco3)c(-c3ccco3)nc2c1	0%	.	13µM*	7%	-4%
Cc1ccc(C(=O)Nc2ncccc2S(=O)(=O)c2ccccc2)cc1	2.8µM*	.	11µM*	2.8µM*	?
COc1ccc(C(=O)N2CCC(c3ccncc3)CC2)cc1OC	.	.	3%	.	.
Oc1ccccc1CNc1ccc(Br)cn1	?	?	9.5µM*	?	-2%
CC(=O)c1ccc(NC(=O)Nc2ccc3c(c2)N(C)C(=O)CS3)cc1	0%	-20%	24µM*	16%	-13%
CC1C/C(=C/c2cccs2)C(=O)/C(=C/c2cccs2)C1 (configuration not stated)	-1%	-16%	?	8%	0%
ClCCCl	.	4%	.	.	.
CC(C)SCc1nc2ccccc2[nH]1	3%	-4%	-13%	4%	3%
N=c1sc2ccccc2n1CCS (tested in a mixture with another compound)	.	-4%[9.22 µM]	.	.	.
O=C1/C(=C/c2ccccc2[N+](=O)[O-])COc2ccccc21	-23%	-86%	17µM*	-15%	-21%
CCOc1ccc(C(=O)/C=C/c2cc(OC)c(OC)c(OC)c2)cc1	-7%	-57%	?	-15%	-9%
c1ccc(-c2ccc(-c3nccc4ccccc34)[nH]2)cc1	?	.	0.15µM*	1µM*	?
CCN(CC)c1ccc(/C=C2/C(=O)ON=C2C)cc1	-2%	-2%	12µM*	-3%	6%
Cc1cccc(C(=O)NNC2=CC(=O)CC(C)(C)C2)c1O	25%	.	11µM*	?	?
COc1ccc2c(c1)c(=O)oc1c(C)c(OC(C)C(=O)N[C@@H](Cc3c[nH]c4ccc(O)cc34)C(=O)O)ccc12 (some centres not stated)	9%	.	12µM*	-3%	-2%
Cc1cc(NC2CCCC2)n2ncc(-c3ccccc3)c2n1	?	.	0.21µM*	?	0.16µM*
SMILES	NPC1 prom act	SMN2 splice up	FLuc counter	Rab9 prom act	ELG1 genotoxic
CCc1ccccc1NC(=O)NC(CC)Cn1nnc2ccccc2c1=O (configuration not stated)	.	5%	4%	.	.
Cn1c(CN2CCCC2)nc2cc(NC(=O)c3ccco3)ccc21	24%	?	?	?	15µM*
Cc1ccc2nsnc2c1S(=O)(=O)N(Cc1ccco1)Cc1cc2cccc(C)c2[nH]c1=O	-3%	-6%	5%	1%	-6%
Fc1ccc(-n2nnc(-c3ccccc3Br)n2)cc1	0%	.	4%	0%	-4%
Cc1ccc(C(=O)OCC(=O)N2CCCCCC2)c(O)c1	?	.	12µM*	2.8µM*	13%
CCCCOCCCN1CC(=O)N2[C@@H](Cc3c([nH]c4ccccc34)C2(C)C)C1=O	-3%	.	1%	-5%[1.84 µM]	-15%
COC(=O)N1[C@H](C)C=C[C@]1(Cc1ccccc1)C(=O)NCc1ccc(N(C)C)cc1	.	13µM*	.	.	.
O=C(OCC(=O)N1CCCC1)c1ccccc1O	2.8µM*	.	15µM*	?	?
CN(C)/C=C1\C(=O)N(c2ccc([N+](=O)[O-])cc2)N=C1c1ccccc1	?	?	?	5.6µM*	9.2µM*
Cc1[nH]n(C(N)=S)c(=O)c1N=Nc1ccc(S(=O)(=O)N2CCCCCC2)cc1	7%	-20%	5.4µM*	3%	4%
c1ccc(-c2nnc3sc(-c4csc5c4CCCC5)nn23)cc1	14%	?	15µM*	17%	10%
COc1ccccc1CNc1nc2nc(C)c(Cl)c(C)n2n1	.	?	-5%	.	.
COc1cccc(C(=O)Nc2cccc(OCc3cc(=O)n4cccc(C)c4n3)c2)c1	.	.	1%	.	.
CC(=O)N1CCN(c2ccccc2NC(=O)COc2cc(C)cc(C)c2)CC1	-4%	.	2%	0%	-9%
O=C(c1cc(COc2ccc(F)cc2Cl)on1)N1C[C@H]2CC[C@H]1C2	?	.	13µM*	2.8µM*	?
CN(CC(=O)Nc1cccc(F)c1)C(=O)c1cc(-c2ccccc2)nc2ccccc12	-2%	.	-14%	-6%	-5%
COc1ccc(COC(=O)c2ccc3c(=O)n4c(nc3c2)CCC4)cc1F	-4%	.	-4%	-1%	0%
O=C(c1ccc(Br)o1)N1CCCc2ccccc21	0%	2%	-2%	0%	1%
COc1ccc(NC(=O)Cn2c(SCc3ccc(C)cc3)nc3cccnc32)cc1OC	.	.	0.6µM*	.	.
Cc1ccc(-n2ncc3c(N4CCCC(C)C4)ncnc32)c(C)c1 (configuration not stated)	3.2µM*	.	7.6µM*	2µM*	?
O=C(O)/C(=C\c1ccc(-c2ccccc2[N+](=O)[O-])o1)c1ccccc1	1%	.	21µM*	6%	4%
Cn1nc(-c2ccccc2)cc1NC(=O)C1CCCCC1	22%	.	?	25%	2%
COc1ccc(S(=O)(=O)N2CCCCC2)cc1NC(=O)c1ccc(CS(C)(=O)=O)cc1	-1%	.	5%	-2%	2%
CC(C)C(=O)NCCc1c[nH]c2ccccc12	6%	1%	-6%	0%	1%
COc1cc(Cl)c(C)cc1Nc1nc2ccccc2nc1NS(=O)(=O)c1ccccc1	.	-13%	?	.	.

Screening data deposited in PubChem by National Center for Advancing Translational Sciences (NCATS).
